The campaign covered roughly 65,000 compounds. About 85 (0.1%) were called active. The sample holds actives, similar compounds and a random draw of the others, so the mix is not that of the screen. A number with no mark means an inactive call. No stated cut-off is given here; in the data, active means inhibition above about 50%; inactive means the rest.

Drawing on PubChem BioAssay AID368 (University of Pittsburgh Molecular Library Screening Center, 2006), this text covers inhibition for 83 compounds.

The target in the test is M-phase inducer phosphatase 2 (Homo sapiens) (UniProt P30305). Put plainly: human Cdc25B tyrosine phosphatase blockers – biochemical, OMFP fluorescence, catalytic domain, primary screen (AID 368). The note with it: recombinant Cdc25B, OMFP fluorescence Ex485/Em525; active compounds read high;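 compounds tested at 10 µM final in the well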.
M-phase inducer phosphatase 2 (Homo sapiens), sequence (P30305 whole entry, looked up, the tested form may be a part): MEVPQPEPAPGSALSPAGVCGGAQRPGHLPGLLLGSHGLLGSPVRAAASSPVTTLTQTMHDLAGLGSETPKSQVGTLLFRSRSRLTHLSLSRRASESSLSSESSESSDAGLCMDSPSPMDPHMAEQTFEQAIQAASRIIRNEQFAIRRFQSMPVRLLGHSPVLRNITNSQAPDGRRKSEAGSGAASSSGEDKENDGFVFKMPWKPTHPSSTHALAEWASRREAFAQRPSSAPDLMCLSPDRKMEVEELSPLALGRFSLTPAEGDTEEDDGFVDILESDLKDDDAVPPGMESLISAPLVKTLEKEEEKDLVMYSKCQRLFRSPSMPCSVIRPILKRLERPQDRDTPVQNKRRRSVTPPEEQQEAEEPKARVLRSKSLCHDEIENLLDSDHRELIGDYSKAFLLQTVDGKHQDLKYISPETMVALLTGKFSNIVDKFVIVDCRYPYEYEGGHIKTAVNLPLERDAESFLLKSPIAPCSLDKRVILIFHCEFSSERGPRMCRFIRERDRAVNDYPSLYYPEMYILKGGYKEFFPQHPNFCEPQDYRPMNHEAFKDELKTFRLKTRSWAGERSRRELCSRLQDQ
As for `CCn1cc(C(=O)NCC2COc3ccccc3O2)c2cc(OC)c(OC)cc2c1=O` (stereo not drawn), the inhibition was -8.97%. As for `CCCC(=O)Nc1ccc(C(=O)NCCCn2ccnc2)cc1`, the inhibition is 2.06%. For `CCn1c(SCC(=O)Nc2ccccc2F)nc2c(c1=O)SC(C)C2` (stereo not drawn), the inhibition is -15.6%.

As to `FC(F)(F)c1nnc2sc(-c3ccco3)nn12`, the inhibition was 6.19%.

For the compound `Cn1c(=O)c2c(nc(SCC(=O)Nc3ccccc3N3CCCCC3)n2C)n(C)c1=O`, the inhibition was -12.6%.

Regarding `CC(C)Oc1ccc(C(=O)Nc2cc(=O)n(C)c(=O)n2C)cc1`, the inhibition is -9.38%. As for `O=C1c2ccccc2C(=O)N1CCc1nn[nH]n1`, the figure is 2.01%. As for `CCOC(=O)N1CCN(CC(=O)c2c(C)[nH]c3ccccc23)CC1`, the figure is 60% (active); as for `Cc1nc(Nc2ccc3c(c2)OCCO3)c2nnn(Cc3ccccc3Cl)c2n1`, -17.1%; as for `O=C(O)CC(Cn1cnnn1)c1ccccc1` (stereo not drawn), -6.9%.

Consider `CCn1c(SCC(=O)Nc2cccc(F)c2)nnc1-c1cc2cc(Br)ccc2o1`, for which the inhibition was -5.35%. Under `O=C(C1=C(O)C(=O)N(Cc2ccccc2)C1c1cccnc1)c1ccco1` (stereo not drawn) stands -7.28%; under `COc1cc(OC)c(C(=O)Nc2ccc(N(C)C)cc2)cc1OC`, 4.05%. Under `CC(C)(C)Oc1ncc(Br)c(OC(C)(C)C)n1` stands -14.4%.

As for `CCCCc1cc(=O)oc2cc(C)cc(OCc3nn[nH]n3)c12`, the inhibition was -4.64%. Under `O/N=C(\c1ccc2c(c1)OCCO2)C1CCCCC1` stands -1.56%; under `C=CCn1c(SCC(=O)NC23CC4CC(CC(C4)C2)C3)nc(O)cc1=O`, 2.29%.

As to `COCCN1C(=O)c2oc3c(C)cc(C)cc3c(=O)c2C1c1cccc(O)c1` (stereo not drawn), the inhibition was -0.703%. Turning to `O=C(O)CSC(NC(=O)c1cccnc1)(C(F)(F)F)C(F)(F)F`, the inhibition was -2.28%.

With `COc1ccc(C(=O)NCCc2ccc(S(N)(=O)=O)cc2)cc1OC`, the inhibition is -4.01%.

Take `CC(C)C(c1nnnn1C1CCCC1)N1CCN(c2ccccc2F)CC1` (stereo not drawn): the inhibition was -10.2%. Under `c1ccc2c(NCC3CCCO3)nc(-c3ccncc3)nc2c1` (stereo not drawn) stands 1.5%; under `Cc1ccc(N)cc1-n1c(C)ccc1C`, 1.36%.

`Cc1nc2c(-c3ccccc3)c(C)[nH]n2c(=O)c1Cl`: the inhibition was -4.09%. As to `Cc1occc1C(=O)Nc1cccc(Cn2cccn2)c1`, the inhibition was -8.98%. As for `COc1ccccc1Nc1ncnc2c1oc1ccccc12`, the inhibition was 14.9%. Consider `O=c1cc(CSc2ccc(Cl)cc2)nc(N2CCOCC2)[nH]1`, for which the inhibition is 7.35%. As for `O=S(=O)(Nc1ccc2nc(-c3ccco3)[nH]c2c1)c1ccccc1`, the figure is -8.83%; as for `COc1ccc(N2CCN(C3CC(=O)N(c4ccc5c(c4)OCCO5)C3=O)CC2)cc1` (stereo not drawn), 5.32%; as for `CCc1c(C)n([O-])c2c([n+]1=O)CCCCC2`, -6.36%. With `COc1cc2cc(CN(CCN3CCCC3)C(=O)Nc3ccccc3Cl)c(=O)[nH]c2cc1OC`, the inhibition was -1.08%.

For `CCN1C(=O)C(C(=O)NC(C)c2ccccc2)C2CC1(C)Oc1ccccc12` (stereo not drawn), the inhibition was -6.65%.

Consider `Cc1ncc(CC(=O)n2cc(C(=O)c3cc(Cl)ccc3O)cn2)s1`, for which the inhibition is -7.5%.

Regarding `COC(=O)c1ccc(NC(=O)CSc2nnc(CNc3ccc(OC)cc3)n2C)cc1`, the inhibition was -15.2%.

For `O=S(=O)(Nc1ccccc1N1CCOCC1)c1ccc(Cl)s1`, the inhibition was -16%. With `CCC1SC2=NCCN2C1(O)c1ccc(Cl)cc1` (stereo not drawn), the inhibition is 1.15%. Under `CCOc1ccc(C(=O)Nc2cc(OC)ccc2OC)cc1` stands -1.04%; under `CC1CN(C(=O)c2ccc3c(c2)OCO3)OC(c2ccccc2)O1` (stereo not drawn), -8.81%. Under `COc1ccc(-c2nc3n(c2Br)CCC3)cc1` stands 2.84%; under `CC(=O)N1CCN(C(=O)Nc2cccc(C(F)(F)F)c2)CC1`, -11.9%. Under `COc1ccc(C)cc1NC(=O)c1[nH]c(C)c(C(C)=O)c1C` stands -7.67%. Regarding `NC(=O)CSC1=Nc2ccccc2C2=NC(CCC(=O)NCc3ccc(F)cc3)C(=O)N12` (stereo not drawn), the inhibition is -3.7%.

Regarding `O=C1CCCc2c1[nH]c1ccc(Br)cc21`, the inhibition is 5.28%. As for `Cc1ccnc(N2CCCC(C(=O)Nc3cc(F)ccc3C)C2)n1` (stereo not drawn), the figure is 12.7%. As for `COc1ccccc1NC(=O)CSc1nnc(Cn2nnc(-c3ccccc3)n2)n1-c1ccccc1`, the figure is -10.9%; as for `O=C(C1CCN(c2nnc(-n3cccc3)s2)CC1)N1CCc2ccccc2C1`, -4.75%. Turning to `COc1ccc(-c2cc3n(n2)CCc2nc4ccccc4n2-3)cc1`, the inhibition was -0.418%. As for `CC1CCCC(C)N1C(=O)CN1CCN(c2nc(-c3ccc(F)cc3)cs2)CC1` (stereo not drawn), the figure is -8.69%; as for `CNC(=O)c1nnn(-c2ccccc2)c1C(=O)NC`, 0.211%. Under `CC(=O)N1CCC(C(=O)Nc2nc(-c3ccccc3)ns2)CC1` stands -5.67%; under `O=c1c2ccccc2oc2nc3n(c(=O)c12)CCCS3`, -1.25%; under `CC(C)Cc1cc(C(=O)NCCc2ccccc2)no1`, -7.12%.

As for `Cc1cc(=O)oc(C)c1C(=O)NC1CC(C)(C)NC(C)(C)C1`, the inhibition is -30.7%. As for `COc1ccc(N2CC(C)Cn3c2nc2c3c(=O)n(Cc3ccccc3F)c(=O)n2C)c(OC)c1` (stereo not drawn), the figure is 2.66%; as for `O=C(O)C1CC=C(Cl)CC1C(=O)NCc1ccccc1` (stereo not drawn), -4.83%; as for `O=C(COc1cccc(-n2cnnn2)c1)NCCC1=CCCCC1`, -1.12%.

Turning to `COc1ccc(C(=O)N2CCC(C(=O)Nc3cccc(C)c3)CC2)cc1OC`, the inhibition is -5.03%. Under `C[N+]1(CCNC(=O)/C=N/O)CCCCC1` stands 15.7%. As for `CCCc1cc(=O)oc2c(C)c(O)c(CN3CCCCC3)cc12`, the figure is -7.47%. Under `CC1OC2C(OC1C)N(S(C)(=O)=O)CCN2S(C)(=O)=O` (stereo not drawn) stands -4.42%; under `O=C(Nc1ccc2c(c1)nc1n2CCCCC1)c1cc(S(=O)(=O)N2CCOCC2)ccc1Cl`, 7.55%.

Consider `COc1ccc(S(=O)(=O)N(CCCN2CCCC2=O)Cc2cc3c(C)ccc(C)c3[nH]c2=O)cc1`, for which the inhibition is 4.58%. As for `O=C(Nc1cccc(C(=O)N2CCCC2)c1)c1ccccc1`, the figure is -4.63%; as for `CCOC(=O)c1cccc(NC(=O)C2CCCN(S(=O)(=O)c3cnc[nH]3)C2)c1` (stereo not drawn), -1.24%; as for `CCOC(=O)N1CCC(NC(=O)CN2C(=O)COc3ccc(C(C)(C)C)cc32)CC1`, -4.53%. As for `CC(=O)c1c(C)c[nH]c1C`, the figure is -2.46%; as for `COCCNC(=O)CN(C(=O)CCC(=O)Nc1cc(C)on1)c1ccc(C)cc1C`, 11.4%; as for `Cc1ccc(-c2csc3nnc(SCC(=O)NCc4ccco4)n23)cc1`, -17.7%. As for `CCOC(=O)c1c(C)[nH]c(C(=O)NCc2ccccc2OC)c1C`, the figure is 0.611%.

For the compound `COc1ccc(-c2noc(-c3cccc(OC)c3OC)n2)cc1OC`, the inhibition was -12.3%. Consider `Cc1ccc(C(c2nnnn2CS(=O)(=O)c2ccc(C)cc2)N2CCC(C(N)=O)CC2)cc1` (stereo not drawn), for which the inhibition was -6.28%. As for `COCCCN1C(=O)c2ccc(C(=O)Nc3ccc(OC)cc3OC)cc2C1=O`, the figure is -4.42%. As for `CC1(N2CCOCC2)CC2(O)C(=[N+]1[O-])CCc1nonc12` (stereo not drawn), the figure is -12.9%. On to `Cc1cc(C(F)(F)F)nn1-c1nc(-c2ccco2)cc(C(F)(F)F)n1`, for which the inhibition was -12.3%. As for `Cc1csc(NC(=O)NC2(C(F)(F)F)Oc3ccccc3O2)n1`, the figure is -7.31%. Take `CC(=O)Nc1ccc(NS(=O)(=O)c2cc(C)sc2C)cc1`: the inhibition was 7.75%. In the case of `NS(=O)(=O)c1ccc(NS(=O)(=O)/C=C/c2ccccc2)cc1`, the inhibition was 4.88%. As for `O=S(=O)(c1cccc(-c2nnc(SC(F)F)n2-c2ccccc2)c1)N1CCCCC1`, the figure is 10.3%.

For the compound `O=C(CCCn1c(=O)oc2ccccc21)Nc1cccnc1`, the inhibition is -11.7%. As for `CCOC(=O)c1ccc(-c2ccc(C(=O)Nc3cccnc3)o2)cc1`, the figure is -8.16%. As for `CCn1c(NCCc2ccc(OC)c(OC)c2)nc2c1c(=O)n(C)c(=O)n2C`, the figure is 7.88%. On to `CC(=O)c1cc2c(cc1N)OCO2`, for which the inhibition is 5.42%. Regarding `COc1ccc(NS(=O)(=O)c2ccc(NC(C)=O)cc2)cc1OC`, the inhibition is -8.27%.
